Screens (PubChem)
Only a selection was taken, and hits are over-represented in it overall.
Pf Dd2 growth – inhibitors of Plasmodium falciparum Dd2 growth. Potency, µM (titrated, usually from 28.9 µM), hits mostly inhibitors. P. falciparum Dd2 growth, SYBR Green, 72 h. 120,000 compounds, 4.3% hits; active = well fitted inhibition curve with a large enough effect; also: nearly all actives have a fitted effect of over 65% in size
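Infected erythrocytes (Dd2, 0.3% parasitemia, 2.5% hematocrit final) are added to compound in RPMI-1640/Albumax II medium, grown 72 h at 37C in low oxygen, then lysed with saponin/Triton-X containing SYBR Green and read by fluorescence.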
Hits are given with their value; – = inactive; [ ] = dose if it differs, or a comment.

SMILES	Pf Dd2 growth
CCN1c2cc(C(=O)NC3CCCCC3)ccc2C(=O)N2CCCCC21 (stereo not given)	–
Cc1ccc(S(=O)(=O)N2CCCC(Cn3cnc4cccnc43)C2)c(C)c1 (stereo not given)	–
C=CCNC(=O)C[C@@H]1CCN(C(=O)Nc2cccc(C(F)(F)F)c2)C[C@@H]1CC	–
Cc1ccccc1-c1nc(CS(=O)(=O)CC(=O)Nc2c(C)cccc2C)c(C)o1	–
COc1ccc(Nc2ncc3c(n2)CCN(Cc2cc(Br)cs2)C3)c(OC)c1	–
CC(C)c1ccc(CC(=O)N2CCCc3ncc(C(=O)NCc4ccc(F)cc4)cc32)cc1	–
CC(C)CCN1C(=O)CC[C@]2(C(=O)NCc3ccncc3)CCCC[C@@H]12	–
CC(=O)Nc1cccc(C(=O)NCc2nnc3ccc(-c4ccccc4)nn23)c1	–
CC(C)c1ccc(C(=O)NCc2c[nH]c3ncccc23)cc1	–
COc1ccc(CNC(=O)[C@@H]2Cc3nc[nH]c3CN2Cc2ccc(C(=O)O)cc2)cc1	–
Cc1ccccc1NC(=O)c1c(NC(=O)c2ccncc2)sc2c1CCC(C(C)(C)C)C2 (stereo not given)	5.62µM
CN1CCCCCCN(S(C)(=O)=O)CCC1=O	–
CC(=O)N1CCN(c2cc(-c3ccccc3)nc3c(C)noc23)CC1	–
CC1CCCCN1C(=O)Cn1ncc2c3ccccc3n(Cc3ccccc3F)c2c1=O (stereo not given)	13µM
Cn1nc(C(=O)NC2CCCc3c2[nH]c2ccccc32)c2ccccc2c1=O (stereo not given)	7.1µM
COc1ccc2c(CNCc3ccc(C)o3)c(C(=O)O)n(Cc3ccccc3C)c2c1	–
CCCC(=O)N1C[C@@H]2CCCN3CCC[C@@H]([C@H]23)[C@H]1CCCC(=O)N1CCOCC1	–
CN(C)c1nc2c(c(=O)[nH]1)CCN(Cc1cc(F)ccc1F)CC2	–[5.79 µM]
CC(C)CCN(C)Cc1ccc(-c2ccccc2)cc1	8.9µM
CCOC(=O)c1cccc(NC(=O)c2ccc3nc(C(C)C)oc3c2)c1	–
O=C(c1ccc(Cl)cc1)N1CCC(N2CCNC2=O)CC1	–
Cc1cnc(C)c(-c2cc(O)c3c(c2)CN(CC2CNC(=O)O2)CCO3)n1 (stereo not given)	–
Cc1ccc(N2CC(C(=O)Nc3ccc(Cl)cc3Cl)CC2=O)cc1 (stereo not given)	–
C=CCn1cc(CN2CCC(Oc3ccc4ccccc4c3)(C(=O)O)CC2)cn1	–
Cc1cccnc1CN1C[C@@H](F)[C@@H](OCc2nc3ccc(F)cc3[nH]2)C1	–
SMILES	Pf Dd2 growth
O=C(Cc1ccc(Cl)cc1)NCc1nnc2cc(-c3nc(C4CC4)no3)ccn12	0.45µM
O=C1N(Cc2ccccn2)C[C@H]2CN(Cc3cccc(OC(F)(F)F)c3)CCN12	–
O=C(CCc1ccccc1)N1CCC(Oc2ccc(C(=O)N3CCOCC3)cn2)CC1	–
C=CCn1ccn2cnc(-c3ccccc3)c2c1=O	–
Cc1nc2c(C(=O)NCCc3ccc(Cl)cc3)cnn2c(C)c1Cc1ccc(F)cc1	–
CN1C(=O)C2(CCN(C(=O)Cc3ccccc3Cl)C2)c2ccccc21 (stereo not given)	3.16µM
CCCS(=O)(=O)N1CC(c2noc(C3CCCN3CC3CC3)n2)C1 (stereo not given)	–
Cc1c(Cl)cccc1NC(=O)c1oc2ccc(S(=O)(=O)N3CCC4(CC3)OCCO4)cc2c1C	12.6µM
COc1cc(F)ccc1-c1ccnc2nc(CCc3ccccc3)nn12	–
Cc1ccc(C(=O)N2CCC3(CC2)NC(=O)N(c2ccc(F)cc2)N3)s1	–
CCOc1cc(=O)n2c(c1C(=O)Nc1cc(OC)c(Cl)cc1OC)CCCC2	–
Cc1cc(=O)n(CC(=O)Nc2ccccc2)c(N2CCc3ccccc3C2)n1	–
O=C(CCC1CCN(S(=O)(=O)c2ccccc2)CC1)N1CCc2ccccc2C1	–
CCN(Cc1c(O)cccc1OC)CC1CCN(CCc2ccccc2C)CC1	15.8µM
COCC(=O)N[C@H]1C[C@@H](Cc2cc(-c3ccccc3)on2)C1(C)C	7.94µM
O=[S+]([O-])(c1cccc(C(F)(F)F)c1)N1CCc2nc(C3CC3)nc(-c3ccc(Cl)cc3)c2C1	–
CCOCC(=O)N1C[C@@H](Oc2ccccc2)C[C@H]1C(=O)N1CCOCC1	–
Cc1ccc(NC(=O)N(Cc2ccc3c(c2)OCO3)C2CCN(Cc3ccccc3)CC2)cc1C	–
O=C1Nc2ccccc2CC12CCCN2CC1CCOCC1 (stereo not given)	–
COCCN1CCNc2nc(COc3ccccc3OC(F)(F)F)n(Cc3ccccc3)c2C1=O	–
CCc1ccc(S(=O)(=O)N2CCCC(CNC(=O)c3ccccc3Cl)C2)cc1 (stereo not given)	–
O=C1c2ccccc2-c2onc3c(N4CCN(C5CCCCC5)CC4)cc(NCCO)c1c23	5.01µM
CCC(CC)N1CCCC(c2nc(-c3cccnc3)no2)CCNC(=O)CC1 (stereo not given)	–
CCOC(=O)C(C)NC(=O)c1c(C)oc2ncn(CC(C)C)c(=O)c12 (stereo not given)	–
COc1cccc(NC(=O)NC[C@H]2O[C@@H](CO)[C@@H](O)[C@H]2N(C)CCc2ccccc2)c1	–
SMILES	Pf Dd2 growth
COCC(=O)N1CCC(C(=O)NCc2cc(-c3cccc(F)c3)no2)CC1	–
N#Cc1ccc(CN2C[C@@H](CO)[C@H](NC(=O)c3ccccc3)C2)cc1	–
O=C(CC1CCCCN(Cc2ccccc2)C1=O)Nc1ccc(F)cc1F (stereo not given)	–
COc1cc(C)c2c(c1C)C[C@H]([C@H](C)C(=O)O)CC2	–
Cc1ccc(Cn2nnc(C(=O)Nc3ccc(F)c(F)c3)c2N)cc1	0.89µM
Cc1ccc2nc(-c3ccncc3)c(Nc3ccccc3C)n2c1	–
CCC[C@H](N)C(=O)N1CCC2(CCC(=O)N(Cc3cnc(C)cn3)C2)CC1	–
CC(C)C[C@H](NC(=O)Cn1nc2c(cc1=O)CCCC2)C(=O)O	–
CCn1nccc1C(=O)N1CCC2(CC1)CC(N1CCN(c3ccccn3)CC1)CCO2 (stereo not given)	–
Cc1cccc(NS(=O)(=O)c2ccc3[nH]c(=O)ccc3c2)c1C	8.91µM
Cn1nccc1C(=O)N1CCC2(CC1)CC(N(Cc1ccc(F)cc1)C1CC1)CCO2 (stereo not given)	–
CC(C)N1CCN(C2CCOC3(CCN(S(=O)(=O)c4ccccc4)CC3)C2)CC1 (stereo not given)	–
COc1ccccc1N1CCN([C@H]2[C@@H]3OC[C@@H](O3)[C@@H](NCc3ccc(N(C)C)cc3)[C@@H]2O)CC1	–
O=C(c1ccccc1F)N1CCCC2(CNc3ccccc3[S+](=O)([O-])N2)C1 (stereo not given)	–
Fc1ccc(NC(=S)N[C@H]2CO[C@H]3[C@@H]2OC[C@@H]3n2nnnc2Oc2ccc3c(c2)OCO3)cc1	–
CC(C)N1C(=O)Cc2ccccc2C1C(=O)NCc1ccccc1 (stereo not given)	–
CC(=O)N1CCC2(CC1)OC(=O)C(C)=C2C(=O)Nc1ccccc1C(F)(F)F	–
Cc1ccc(CNS(=O)(=O)c2ccc3c(c2)CN(C(=O)c2cccnc2)CC3)o1	–
Cc1ccc(C)c(CN2C(=O)c3ccccc3S(=O)(=O)c3ccc(C(=O)NCc4ccccc4)cc32)c1	7.1µM
O=C(Nc1ccc(F)cc1)N[C@H]1[C@H](O)[C@@H](N2CCCCC2)[C@@H]2OC[C@H]1O2	–
O=C(c1ccc(Oc2ccc(CN3CCCC3)cc2F)nc1)N1CCCCC1	7.1µM
Cc1ccccc1CNC(=O)c1ccc2c(c1)N(C)C1CCCN1C2=O (stereo not given)	–
Cc1cccc(-c2noc(-c3ccccc3OCC(=O)Nc3ccc([N+](=O)[O-])cc3)n2)c1	–
O=C1[C@@H]2C[C@@H](O)CN2C2(CN(C3CCCCC3)C2)C(=O)N1Cc1ccccc1Cl	–
